Among the data in PubChem BioAssay AID1508600 (Functional Genomics Laboratory (NCATS/FGL), 2020) are z-score values, retold here.

Screen size: about 53,000 sequences; about 3,700 (7%) were called active.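 Rule for the calls: active = gene knockdowns whose robust z-score for IL-1 alpha signal is at least 2 or at most -2, so actives lie on both sides; inactive = the rest.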 Shown is part of a subset that was picked to be rich in actives.

This assay can be described thus: Components of the Cytosolic LPS Sensing Pathway: Gene Identification via Genome-wide siRNA Screen. The conditions noted are these: RAW264.7 macrophages, IL-1a HTRF, actives lie on both sides, screened at 100 nM (by protocol), cells primed 5 h with Pam3CSK4 first. The text has this: Non-canonical inflammasome activation by cytosolic LPS is a critical component of the host response to Gram-negative bacterial infection, however we lack a comprehensive understanding of the cellular processes that control this pathway. Here we describe a genome-wide siRNA screen to identify genes regulating the mouse macrophage IL-1 alpha response to cytosolic LPS.
RAW264.7 cells were maintained in complete DMEM media, comprising DMEM with 4.5 g/L glucose, 10% FBS (Gemini Bio-Products, West Sacramento, CA), 2 mM Glutamine (Lonza) and 20 mM HEPES (Lonza), hereafter complete DMEM.
The RNAi screen was conducted in 384-well format using the Ambion Silencer Mouse Genome siRNA Library (#4391425), which consists of three unique, nonoverlapping, nonpooled siRNAs for each of 17,000 gene targets. siRNA reagents ([…]) were stamped into 384-well white flat-bottom microplates (Corning, 3570) using a Velocity11 VPrep liquid handling system (Agilent) integrated into a BioCel robotic platform (Agilent) in columns 1-22, leaving columns 23-24 empty for negative (Ambion, Negative control #1) and positive (mouse Casp4) controls, respectively. The median value of each plate's negative control column was used to normalize sample wells, and the positive control was used to assess transfection efficiency and assay performance.
Lipofectamine RNAiMAX Transfection Reagent ([…]; Invitrogen) was added in […] serum-free, antibiotic-free media to plate wells using a Thermo Scientific Matrix WellMate and Microplate Stacker. Plates were incubated for 45 min at room temperature to allow for the sufficient formation of siRNA-lipid complexes. Cells were seeded at a density of 1x10^4 cells per well in 20 microL media containing 20% (vol/vol) FBS without antibiotics. The final concentration of siRNA in each well was 100 nM. Cells were cultured for 48h at 37 degrees C in 5% CO2 before addition of […] of TLR ligand Pam3CSK4 for 5 hours. The medium was then removed, replaced with […] growth media and cell were transfected with […] of LipidA and TransIT-TKO (Mirus) for 24 hour. At the end of the LipidA treatment, […] of supernatant was transferred to a 384 Greiner Bio-one non-binding low volume plate and […] of IL-1a HTRF reagent (Cisbio, 62MIL1APEH) was added and incubated at room temperature overnight. The plates were read on an EnVision plate reader (PerkinElmer). Cell viability was measured by adding 20ul Cell Titer Glo to the original plate and running a luminescence read on the EnVision. The quantified IL-1a signal for each siRNA gene-targeted well was divided by the median of the negative control wells and multiplied by 100 to achieve a negative control normalized value for each well/siRNA. This normalized value was then used to generate a robust z-score by first taking the log of each value and then by subtracting the median and dividing by the […].
With GGCAAAAUCCCAUACGAAATT against Itk, the z-score is 0.0298 (inactive). In the case of GCCUGACGAAGGUUUCUAUTT against Neo1 it was -0.114 (inactive); in that of GAUAAAAUCGGACUGAUAATT against Olfr1079, 0.837 (inactive).

As to GCUACUCAGUCUUUACUAUTT against Telo2, the z-score is -2.14 (active). With GUAAAAUGUUCACUAAAGCTT against Olfr1248, the z-score is -1.14 (inactive). Regarding GCAAACGACGAAAGUCCAATT against Usp49, the z-score was -1.63 (inactive). Consider GGGAGGGUGUGCAAAAGUUTT against Arl4d, for which the z-score is 1.26 (inactive). For the sequence GGAAGAUGGCAAUAAUAACTT against Borcs7, the z-score was -2.26 (active). Turning to CCUGAUCCGAUCAUCAGGATT against Cytip, the z-score is 0.133 (inactive). GGCAGAAAACAAGAUAAAGTT against Eif4h: the z-score was -0.325 (inactive). CGGAGAGGAUUUCAUCGAATT against Azgp1: the z-score is 0.0877 (inactive).

With GUACCUGAACUCAACUGAGTT against Ffar2, the z-score was -0.0572 (inactive). With GGGCUUGUAGAUGUGCGUATT against Hic2, the z-score was 3.32 (active). Regarding GGAGAAUGCUAAGGUUACUTT against Pcdhga9, the z-score is 0.269 (inactive).

For GGUUACAAAAGAACCAGAUTT against Pik3c2g, the z-score was 1.66 (inactive). GGAAGACUGGUACACAUAATT against Tmem43: the z-score was -2.32 (active). With CCACAAAGAAUGCAUUACUTT against Eml3, the z-score was -0.912 (inactive). In the case of GCUGUUACCUUGACGAAUATT against Tsc2, the z-score was 1.32 (inactive).

GCAGCCUAUUACCUCAGACTT against Nwd2: the z-score was 1.02 (inactive). CCAAAGGUAUGCAGUAUGATT against Cdh4: the z-score is 0.131 (inactive).

With GGAAUGUACCCAUAAAAGUTT against Nudt19, the z-score is 0.988 (inactive). Take GGACACUUACGUCAUCGAGTT against Rtca: the z-score is -0.814 (inactive). GGUGUUUUAUACACUCUGUTT against Mgme1: the z-score is -1.85 (inactive). Turning to GGUGGAAUACUUGGAGCAGTT against Gstm4, the z-score is 2.98 (active).

With CGUAGCACUUCUUCUCUUATT against Dync1li2, the z-score was 0.484 (inactive). Turning to CGACCUGAAAGAUUCGGAATT against Ppara, the z-score is -1.04 (inactive).

Take “CCUGGCAGUAAUCACCAUUTT against Olfr1158”: the z-score was -0.117 (inactive). CAGAAUUCAGAUAAUCUUGTT against Defb22: the z-score is 1.06 (inactive). CCUGAUCUCAGCCUAUACUTT against Rapgef6: the z-score is -2.26 (active).

For the sequence GGAUGCUCUAGUUCCAUUATT against Aym1, the z-score is 0.51 (inactive). “CCCGACCACGUGUUUAUUGTT against Tnfsf12”: the z-score is -1.68 (inactive).

Turning to GGGAUAGUGUUCCUUAUCUTT against Neu1, the z-score is -2.6 (active). Under CCUCAUUCGAUACAUCUGUTT against Ints3 stands 0.319 (inactive); under GGCUGAGUGAAUUGGGAAUTT against Olfr419, 1.28 (inactive). As to GGAGUCACACCUGAAUUGCTT against Cep89, the z-score is 0.129 (inactive). Regarding “GGAACAACUGAAAAUGAAGTT against Ppp1r21”, the z-score was -1.21 (inactive). CCAGAAGAGUACUGUUUUATT against Tpm4: the z-score is 2.17 (active). Turning to CGGCAGUCGUGAGACAUAUTT against Camk1d, the z-score was -1.01 (inactive). As to GCAGACCAGACAGUAUUACTT against Zeb1, the z-score is 1.22 (inactive). Under GCUGUUGUUCAAUGCCCUGTT against Olfr392 stands -0.616 (inactive); under CCCUCAACCAUUGUUCGAGTT against Rasal1, -0.328 (inactive); under GUACUAGCUAAUUGGGCCATT against Speer4b, 0.651 (inactive). In the case of GCCAUUCUAGGAACUCUGATT against Thrap3, the z-score was -1.3 (inactive). For GGCGGAUGAACAAAGUUGGTT against Polr1e, the z-score is 0.0863 (inactive). As to CCCAGCACAUGCUAUCUCUTT against Zbtb21, the z-score is -2.6 (active).

As for GCUGAAUACCCUUUUAGUUTT against Atp2c1, the z-score is 0.317 (inactive). For the sequence CCCUCAAAUAACAUCCAGGTT against Sh3d21, the z-score is -1.93 (inactive). On to GCUAACAGUAUCCUUAUUUTT against Vmn1r53, for which the z-score is -0.436 (inactive). Take GGCUGUAUCCUGACAGCAATT against Olfr231: the z-score is 0.213 (inactive). In the case of GGCUUCAUUCUUGUCCUCCTT against Reg3b it was -0.105 (inactive).

In the case of GGUGUACCCAGUACUGCCATT against Cdk2, the z-score is 0.57 (inactive). For the sequence GGACUUGCUAAGAGACCAATT against Cntn2, the z-score was 4.74 (active). For the sequence GCCACAAUGUCCAAAAUUATT against Rab6a, the z-score is -0.271 (inactive). In the case of GUAUCCUUCACAACUGUCUTT against Olfr786, the z-score was -1.66 (inactive).

Regarding GGAAAGCAUGAGUUAAUAATT against Slain2, the z-score is 1.38 (inactive).

With GGAUUUGAGUGGUAAUGAATT against Tm2d1, the z-score was -2.2 (active). Turning to GGAUGGGAAGGUGAUUGUCTT against Gnb5, the z-score is 1 (inactive). In the case of GGAACACCAUCAAUAAACUTT against Tjap1, the z-score was -2.09 (active). Consider GGAGACUCCAACUACUUCATT against Sycp1, for which the z-score was 1.23 (inactive). On to GCAGGUUCACAAUGGAUUATT against Lrrc25, for which the z-score was 0.108 (inactive). Consider CCAAGUCUACCUCUAUUUUTT against Pbsn, for which the z-score was 1.77 (inactive). In the case of GGAUGACAUUUCAGUGUGGTT against Matn4 it was 0.561 (inactive). With GCAAUUGAGAUCUAUACAGTT against Napa, the z-score is -0.0109 (inactive).

GCAGUUCUCCUAUUUCAUCTT against Cdc45: the z-score is 2.03 (active). With GCACUAAUACUAACCAUGGTT against Rhox12, the z-score is 0.788 (inactive). With GGAUAUGACUAGGUGAAUUTT against Ebf3, the z-score is -1.04 (inactive). Turning to GGAAGUAAAGAGGAUCUCATT against Vat1l, the z-score is -0.678 (inactive). With GGGUUCUAGGUUGUUUAUGTT against C2cd4c, the z-score was -1.74 (inactive). Take GCCCGAUAUUAUAACGGUGTT against Eomes: the z-score is 2.97 (active).

For GCAGACAGUAAAUUGGUAATT against Mab21l3, the z-score is 0.915 (inactive). With GCCAAUGGUCACGAACCUATT against Senp5, the z-score was -0.217 (inactive). Under GCAGCAUUGACUGAAGAUCTT against Lce1m stands -0.316 (inactive). In the case of GGACGAGAACGAUAAUUACTT against Dsc2 it was 0.335 (inactive); in that of GGAGUGAUCAUCUAUAAUUTT against Rnf133, 2.12 (active); in that of GGAGUUAAUUGCCCGCAACTT against Rab19, 0.588 (inactive).

On to GGAUGUCAAGGACACAGUATT against Olfr73, for which the z-score is -1.04 (inactive). In the case of CCAGCCUUCAAUUGUGGUCTT against Scn1b it was 0.672 (inactive); in that of CACGCAGAUGAUUAAGUUGTT against Olfr1000, 1.25 (inactive).

As to GGUGUUCAGGAGAUGAUGCTT against Cdt1, the z-score was 0.0123 (inactive). Take GCACAUUCAGAUGAGGACUTT against Rnf6: the z-score was -1.05 (inactive). As to GCUAUGGGAUAUGAGCUGATT against Antkmt, the z-score was -0.75 (inactive). In the case of GGAUUUUCGAUUCUCUUACTT against Glg1 it was 2.25 (active). Take GCAAGUGAAAUCCAAACAGTT against Nabp1: the z-score is -1.54 (inactive). Take GGUGUUACAUAUGAGGAAUTT against Ociad1: the z-score is 1.61 (inactive). In the case of CCUGAUCCUCAGUUUGGUGTT against Prl it was 0.129 (inactive); in that of GCCGAGAUGAGCUCCUAAUTT against Krt27, 1.29 (inactive); in that of GCAGGAACGUGAGGACCAUTT against Snip1, 0.842 (inactive). On to GCACAGACAUCUUUUGCCATT against Man2a2, for which the z-score was -1 (inactive). Turning to GCUCACAUGUUUUAGGUGATT against Poc5, the z-score was 0.756 (inactive). As to GGACAAAUGAACAUGCUGATT against Edn2, the z-score was -2.26 (active). In the case of GGAGCUGAAUGUCUGUAGCTT against Mzt2 it was -1.31 (inactive); in that of GCCGCUUAGAGGCUCAUCUTT against Nfe2l2, -1.86 (inactive). As for GGCUGAUGUGAUGAUUGUATT against Ndufs7, the z-score is 2.3 (active).

Turning to GCAAGAAAACCUUAGCUCATT against Trpm2, the z-score is -0.518 (inactive).

With GGGCAAAUGUAAAAAGACUTT against Fst, the z-score was 1.28 (inactive).

As for GGCUGUGGUAGAAAAGCUGTT against Hspg2, the z-score is -1.65 (inactive). Turning to GGCAGCAUUACACUGAAUCTT against Slc36a4, the z-score was 0.436 (inactive). Regarding GCUUCGAUACCUUCAAACCTT against Stom, the z-score is -3.7 (active). Under GCAAGUGAUGAAUGCUUACTT against Ncln stands -2.62 (active); under CCGUUAGGUUUUUAUCCAATT against Ube2b, 0.193 (inactive); under GCUUGAGUAGUGCAGAAACTT against Jmjd1c, -1.15 (inactive). Consider GUUUAUGGCCUCCUGUUGCTT against Gpbar1, for which the z-score was -0.773 (inactive). In the case of GCUCUGAACUCAAUAAUAATT against Atg7 it was -0.875 (inactive); in that of CCUGAGCUAGAAUCUCAGATT against Zmat2, 0.715 (inactive). Under CCCAGGCACUUGUUUACAGTT against Stim2 stands -0.454 (inactive); under GGAUAAUUUAAACAUGGGATT against Cd276, -1.08 (inactive). In the case of GGCUAUUACCAUGGCCACUTT against Smim5 it was -2.85 (active). Turning to GGAAAGAUGUCAAAGAAAUTT against Gnat2, the z-score was -1.14 (inactive).
